IC50 data for 34 compounds are collected here from PubChem BioAssay AID623970 (The Scripps Research Institute Molecular Screening Center, 2012).

Where “and” joins values, the source holds several entries; their conditions need not be identical. Identical values can stand only once. More than one record can exist for a structure, and the calls need not agree. Calls of active or inactive are those of the source. Cut-off read from the data, not from the text of the source: active = IC50 below about 90 µM; inactive = the rest.

As usually defined, the IC50 is the point on the concentration scale where inhibition reaches its midpoint.

This assay in a line: DNA binding via SYBR dye displacement, late-stage follow-up, artefact control for HCV NS3 helicase inhibitor project, biochemical, fluorescence (AID 623970).
As to `CN1CCN(Cc2cc(CN3CCN(C)CC3)c(O)c(=O)c(CN3CCN(C)CC3)c2)CC1`, the IC50 is 72 µM (active).

With `Cc1ccc2nc(-c3ccc4nc(-c5ccc(NC(=O)c6ccc(N(C)C)cc6)cc5)sc4c3)sc2c1S(=O)(=O)O`, the IC50 is > 100 µM (inactive).

Take `Cc1ccc2nc(-c3ccc4nc(-c5ccc(N)cc5)sc4c3)sc2c1S(=O)(=O)O`: the IC50 was > 100 µM (inactive) and 23 µM (active).

As for `Cc1ccc2nc(-c3ccc4nc(-c5ccc(NC(=O)c6cccc(Cl)c6)cc5)sc4c3)sc2c1S(=O)(=O)O`, the IC50 is > 100 µM (inactive).

Consider `Cc1ccc2nc(-c3ccc(NC(=O)c4ccc(NC(=S)Nc5ccccc5)cc4)cc3)sc2c1S(=O)(=O)O`, for which the IC50 is > 100 µM (inactive).

On to `Cc1ccc2nc(-c3ccc4nc(-c5ccc(NC(=O)c6ccc(F)cc6)cc5)sc4c3)sc2c1S(=O)(=O)O`, for which the IC50 was > 100 µM (inactive).

Turning to `O=C(CCCCCCC(=O)Nc1ccc(-c2nc3ccccc3[nH]2)cc1)Nc1ccc(-c2nc3ccccc3[nH]2)cc1`, the IC50 is 14 µM (active).

Take `Cc1ccc2nc(-c3ccc4nc(-c5ccc(NC(=O)c6cc(F)ccc6C(F)(F)F)cc5)sc4c3)sc2c1S(=O)(=O)O`: the IC50 was > 100 µM (inactive).

Regarding `Cc1ccc2nc(-c3ccc4nc(-c5ccc(NC(=O)c6ccc(C(C)(C)C)cc6)cc5)sc4c3)sc2c1S(=O)(=O)O`, the IC50 was 16 µM (active).

Regarding `Cc1ccc2nc(-c3ccc4nc(-c5ccc(NC(=O)c6ccc(N)cc6)cc5)sc4c3)sc2c1S(=O)(=O)O`, the IC50 is 55 µM (active).

For the compound `Cc1ccc2nc(-c3ccc4nc(-c5ccc(NC(=O)c6cc(C(F)(F)F)cc(C(F)(F)F)c6)cc5)sc4c3)sc2c1S(=O)(=O)O`, the IC50 was 86 µM (active).

With `COC(=O)c1ccc(C(=O)Nc2ccc(-c3nc4ccc(-c5nc6ccc(C)c(S(=O)(=O)O)c6s5)cc4s3)cc2)cc1`, the IC50 is > 100 µM (inactive).

For the compound `Cc1ccc2nc(-c3ccc(NC(=O)c4ccc(C(F)(F)F)cc4)cc3)sc2c1S(=O)(=O)O`, the IC50 is > 100 µM (inactive).

In the case of `Cc1ccc2nc(-c3ccc4nc(-c5ccc(NC(=O)c6c(F)cccc6C(F)(F)F)cc5)sc4c3)sc2c1S(=O)(=O)O`, the IC50 was 64 µM (active).

In the case of `Cc1ccc2nc(-c3ccc4nc(-c5ccc(NC(=O)c6ccc7ncoc7c6)cc5)sc4c3)sc2c1S(=O)(=O)O`, the IC50 is 46 µM (active).

In the case of `CC(=O)Nc1ccc(-c2nc3ccc(-c4nc5ccc(C)c(S(=O)(=O)O)c5s4)cc3s2)cc1`, the IC50 was > 100 µM (inactive).

Take `Cc1ccc2nc(-c3ccc4nc(-c5ccc(NC(=O)c6ccc(C(F)(F)F)c(F)c6)cc5)sc4c3)sc2c1S(=O)(=O)O`: the IC50 is 28 µM (active).

Turning to `Cc1ccc2nc(-c3ccc4nc(-c5ccc(NC(=O)c6ccc7nc(-c8ccc(N)cc8)sc7c6)cc5)sc4c3)sc2c1S(=O)(=O)O`, the IC50 is 68 µM (active).

Consider `Cc1ccc2nc(-c3ccc(NC(=O)c4ccc(NC(=O)c5ccccc5)cc4)cc3)sc2c1S(=O)(=O)O`, for which the IC50 is > 100 µM (inactive).

For the compound `Cc1ccc2nc(-c3ccc4nc(-c5ccc(NC(=O)c6cccc(C(F)(F)F)c6)cc5)sc4c3)sc2c1S(=O)(=O)O`, the IC50 is > 100 µM (inactive).

Regarding `COc1ccc(C(=O)Nc2ccc(-c3nc4ccc(-c5nc6ccc(C)c(S(=O)(=O)O)c6s5)cc4s3)cc2)cc1`, the IC50 is > 100 µM (inactive).

For `Cc1cc2sc(-c3ccc(N)cc3)nc2cc1S(=O)(=O)O`, the IC50 is > 100 µM (inactive).

In the case of `Cc1ccc2nc(-c3ccc4nc(-c5ccc(NCc6ccccc6)cc5)sc4c3)sc2c1S(=O)(=O)O`, the IC50 is 27 µM (active).

For the compound `Cc1ccc2nc(-c3ccc4nc(-c5ccc(NC(=O)Nc6ccccc6)cc5)sc4c3)sc2c1S(=O)(=O)O`, the IC50 was > 100 µM (inactive).

On to `Cc1ccc2nc(-c3ccc4nc(-c5ccc(NC(=O)Nc6ccc(F)cc6)cc5)sc4c3)sc2c1S(=O)(=O)O`, for which the IC50 is 74 µM (active).

`Cc1ccc2nc(-c3ccc4nc(-c5ccc(NC(=O)c6cccc7ccccc67)cc5)sc4c3)sc2c1S(=O)(=O)O`: the IC50 is 30 µM (active).

Consider `COc1cccc2c(=O)c3cc(Cl)cc(C(=O)Nc4cc(Cl)ccn4)c3[nH]c12`, for which the IC50 was > 100 µM (inactive).

With `Cc1ccc2nc(-c3ccc4nc(-c5ccc(NC(=O)c6ccc(CNC(=O)OCC7c8ccccc8-c8ccccc87)cc6)cc5)sc4c3)sc2c1S(=O)(=O)O`, the 50% inhibitory concentration (IC50) is 56 µM (active).

For `Cc1ccc2nc(-c3ccc4nc(-c5ccc(NC(=O)c6ccc(C(F)(F)F)cc6)cc5)sc4c3)sc2c1S(=O)(=O)O`, the IC50 was 29 µM (active).

On to `Cc1ccc2nc(-c3ccc4nc(-c5ccc(NC(=O)c6ccc7nc(-c8ccc(NC(=O)OCC9c%10ccccc%10-c%10ccccc%109)cc8)sc7c6)cc5)sc4c3)sc2c1S(=O)(=O)O`, for which the IC50 is 22 µM (active).

Regarding `Cc1ccc2nc(-c3ccc4nc(-c5ccc6nc(-c7ccc8nc(-c9ccc(N)cc9)sc8c7)sc6c5)sc4c3)sc2c1S(=O)(=O)O`, the IC50 was 14 µM (active).

On to `Cc1ccc2nc(-c3ccc(NC(=O)c4ccc(NC(=O)OCC5c6ccccc6-c6ccccc65)cc4)cc3)sc2c1S(=O)(=O)O`, for which the IC50 is > 100 µM (inactive).

On to `Cc1ccc(C(=O)Nc2ccc(-c3nc4ccc(-c5nc6ccc(C)c(S(=O)(=O)O)c6s5)cc4s3)cc2)cc1`, for which the IC50 is > 100 µM (inactive).

Regarding `Cc1ccc2nc(-c3ccc(NC(=O)c4ccc(NC(=O)c5ccc(C(F)(F)F)cc5)cc4)cc3)sc2c1S(=O)(=O)O`, the IC50 was > 100 µM (inactive).
